Assay outcomes from PubChem BioAssay.
Compounds with a hit are over-represented: about 17% of the library has one in this group of screens.
TGFb inhibitor – TGF-b pathway inhibition. Potency, µM (top dose mostly 46.1 µM), usual class: inhibitors. AID 588855. HepG2 CAGA-GFP TGF-b/SMAD3 reporter, GFP fluorescence, 18 h; TGF-beta stimulated, 500 pg/mL final. 410,000 compounds, 1.2% hits; note: nearly all actives have a fitted effect of over 65% in size
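Read-out: total well GFP (ex488/em500-530) summed from mean per-cell fluorescence. Cells: HEPG2 CAGA-GFP, 1% FBS DMEM, 18 h at 37 degrees C with 500 pg/mL final TGF-beta. Unstimulated wells served as the full-inhibition control; stimulated DMSO wells = 0%.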
DT40 TDP1 no CPT – qHTS for Inhibitors of human tyrosyl-DNA phosphodiesterase 1 (TDP1): qHTS in cells in absence of CPT. DT40 Tdp1-/- hTDP1 cells, no CPT, ATP luminescence, 48 h. Potency, µM (titrated, usually from 46.2 µM), actives largely listed as inhibitors. 420,000 compounds, 15% hits; note: nearly all actives have a fitted effect of over 55% in size
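Seeded 400 DT40-hTDP1 cells/well (vehicle DMSO, no 20 nM CPT); pinned compounds; ≥48 hr at 37 °C; CellTiter-Glo luminescence as viability measure.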
DT40 TDP1 CPT – growth inhibition of DT40 Tdp1-/-;hTDP1 cells with camptothecin (screen for TDP1 inhibitors); chicken DT40 Tdp1-/-;hTDP1 cells + 20 nM CPT, ATP luminescence, 48 h; 420,000 compounds, 12% hits; Potency, µM (highest dose often 46.2 µM), usual class: inhibitors; note: nearly all actives have a fitted effect of over 55% in size
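Chicken DT40 Tdp1-/- cells stably complemented with human TDP1 were seeded at 400 cells/well in medium containing 20 nM camptothecin, exposed to pin-transferred compounds, and grown at 37 °C for at least 48 hr. Viability was read as ATP luminescence.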
ATXN2 expr inh – reduces ATXN2 reporter expression in HEK-293 cells; HEK-293 ATXN2-luciferase reporter, luminescence, 24 h; AID 1745845; 360,000 compounds, 0.72% hits; Potency, µM (doses to about 57 µM), most hits filed as inhibitors; note: nearly all actives have a fitted effect of over 55% in size
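ATXN2-luciferase reporter cells (luciferase flanked by upstream and downstream ATXN2 gene portions) were treated 24 h at 37 °C with compounds at up to 57 uM. SteadyGlo luminescence gave expression; GF-AFC fluorescence gave viability.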
HepG2 tox – kills HepG2 cells in TGF-b inhibitor counter-screen; HepG2 CAGA-GFP viability, ATP luminescence, 18 h; 410,000 compounds, 0.76% hits; Potency, µM (titrated, usually from 46.1 µM), hits mostly cytotoxic
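CellTiter-Glo luminescence gave cytotoxicity after 18 hours at 37 degrees C. The cells were HepG2 CAGA-GFP in 1% FBS DMEM, stimulated with 500 pg/mL TGF-beta after compound addition. %Activity was normalised to no-cell wells (complete cell-killing) and DMSO (no toxicity), and curves were fitted and classified.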
ATXN viability – reduces viability in counter-screen for ATXN expression inhibitors | S2 cells (HEK-293 line with an ATXN2-luciferase reporter) viability, CellTiter-Fluor protease fluorescence, 24 h | Potency, µM (highest dose often 56.7 µM), actives largely listed as cytotoxic | 400,000 compounds, 0.49% hits | AID 651635; note: nearly all actives have a fitted effect of over 40% in size
Large screens that a line does not name were inactive. Calls come from the whole dose curve; as a rule, active = well fitted curve in the direction sought with a large enough effect; inconclusive = small, poorly fitted or top-dose-only effect, or another doubt; inactive = no such curve, though single readings can be large; an effect the other way counts as inactive or inconclusive.

CC(C)CN1CCC2(CC1)CCN(S(C)(=O)=O)CC2	DT40 TDP1 CPT inconclusive (no result: TGFb inhibitor, ATXN2 expr inh, HepG2 tox, ATXN viability)
Cc1oc(-c2cccc(Cl)c2)nc1CN1CCC(C(=O)NCCCN2CCN(c3cccc(Cl)c3)CC2)CC1	DT40 TDP1 no CPT 18.4µM, DT40 TDP1 CPT 14.6µM, ATXN viability inconclusive
CCN(CC)C(=O)c1ccc(NC(=O)c2cccc(C(F)(F)F)c2)cc1	DT40 TDP1 no CPT inconclusive
CN1Cc2ccccc2-n2nncc2C1	none
CCC(C)/C=C(C)/C=C/C1=CC2=C(Cl)C(=O)C(C)(OC(C)=O)C(=O)C2=CO1 (configuration not stated)	TGFb inhibitor inconclusive, DT40 TDP1 no CPT inconclusive, DT40 TDP1 CPT 15µM, ATXN viability inconclusive
O=C(c1ccc(F)cc1)N1CCC(c2nc(-c3ccc(S(=O)(=O)N4CCCC4)cc3)no2)CC1	DT40 TDP1 no CPT 11.6µM, DT40 TDP1 CPT 20.6µM (no result: ATXN2 expr inh, ATXN viability)
CCOC(=O)Cn1cc(C=C2C(=O)N(C)C(=O)N(C)C2=O)c2ccccc21	TGFb inhibitor 7.1µM
COc1ccc(-c2ccc3c(c2)CN(C(=O)C(C)(C)C)Cc2cnnn2-3)cc1	DT40 TDP1 no CPT inconclusive, DT40 TDP1 CPT inconclusive, ATXN viability inconclusive
C[C@H]1O[C@@H](O[C@H]2[C@@H](O)C[C@H](O[C@H]3[C@@H](O)C[C@H](O[C@H]4CC[C@]5(C)C6CC[C@]7(C)[C@@H](C8=CC(=O)OC8)CC[C@]7(O)C6CC[C@@H]5C4)O[C@@H]3C)O[C@@H]2C)C[C@H](O)[C@@H]1O (some centres not stated)	DT40 TDP1 no CPT 0.38µM, DT40 TDP1 CPT 0.34µM (no result: TGFb inhibitor, ATXN2 expr inh, HepG2 tox, ATXN viability)
ClCCCN1CCN(c2cccc(Cl)c2)CC1	none (no result: TGFb inhibitor, DT40 TDP1 no CPT, DT40 TDP1 CPT, HepG2 tox)
Cc1[nH]c2ccccc2c1C(=O)CN1CC=C(c2ccccc2)CC1	DT40 TDP1 no CPT inconclusive, DT40 TDP1 CPT 16µM
CN1C(=O)C(=Cc2cn(CC(=O)N3CCCC3)c3ccccc23)C(=O)N(C)C1=O	none
Fc1ccccc1CN1Cc2ccccc2-n2nncc2C1	DT40 TDP1 no CPT 23µM, DT40 TDP1 CPT inconclusive
CNc1ccc2nc3ccccc3[n+](C)c2c1	DT40 TDP1 no CPT 0.73µM, DT40 TDP1 CPT 1.2µM, ATXN viability 10µM (no result: ATXN2 expr inh)
Cc1ccsc1/C=C1\C(=O)NC(=S)N(C)C1=O	TGFb inhibitor inconclusive, DT40 TDP1 no CPT 3.3µM, DT40 TDP1 CPT 5.8µM, ATXN viability inconclusive (no result: ATXN2 expr inh)
CCOC(=O)c1cccc(C2=C(CNC(=O)c3ocnc3C)[C@H]3CC[C@@H](C2)N3Cc2ccccc2)c1	DT40 TDP1 no CPT inconclusive
CC(C)CC(N)c1csc(NC(=O)Nc2ccccc2-c2ccccc2)n1 (configuration not stated)	TGFb inhibitor inconclusive, DT40 TDP1 no CPT 18µM, DT40 TDP1 CPT 23µM, ATXN viability 25µM
C[n+]1c2ccccc2nc2ccc(NCCO)cc21	DT40 TDP1 no CPT 10µM, DT40 TDP1 CPT 18µM, ATXN viability 13µM
